# According to PubChem BioAssay AID2129 (The Scripps Research Institute Molecular Screening Center, 2009):
# Hit rate of the full screen: of about 320,000 compounds, about 2,200 (0.69%) were called active. Shown is part of a subset that was picked to be rich in actives. Unmarked numbers belong to inactive results.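 How the source made its calls: active means inhibition above the mean of all tested compounds plus 3 SD, cutoff set per campaign (cut at about 30% in these data); inactive means the rest.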
# Biological target: Bcl-2-like protein 1 (Homo sapiens) (UniProt Q07817)
# Sequence (Q07817 whole entry, looked up): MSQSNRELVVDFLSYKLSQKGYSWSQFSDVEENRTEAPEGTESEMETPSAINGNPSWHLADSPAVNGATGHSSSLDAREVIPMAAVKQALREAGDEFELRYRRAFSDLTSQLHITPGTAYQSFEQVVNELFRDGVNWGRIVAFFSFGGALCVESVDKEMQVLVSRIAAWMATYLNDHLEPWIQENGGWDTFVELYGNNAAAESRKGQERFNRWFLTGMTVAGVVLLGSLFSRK
# Test: inhibitors of human Bcl-xL, primary screen, biochemical, fluorescence polarization, HTS (AID 2129);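 further: 0% = DMSO wells and 100% = unlabeled Bim-BH3 peptide competitor; inhibitors lower millipolarization by displacing the labeled peptide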
# Settings: GST-Bcl-xL / FITC-Bim BH3 peptide fluorescence polarization; at 10.9 µM; hits give high values
row,Structure (SMILES),inhibition
1,COCCn1c(N)c(N(Cc2ccccc2)C(=O)C2CCCCC2)c(=O)[nH]c1=O,-0.25%
2,Cc1ccc(S(=O)(=O)NNC(=O)/C=C/c2cccc(F)c2)cc1,6.57%
3,CC(CCc1ccccc1)NCC(O)c1cccc([N+](=O)[O-])c1 (centres undefined),1.94%
4,COC(=O)C1=C(O)/C(=C/c2ccc(OCC(=O)Nc3ccccc3)cc2)N=C1C,0.76%
5,Cc1cc2ccccc2n1CCC(=O)O,52.5% (active)
6,CCCc1c(C)nc2c(Br)cccc2c1Cl,2.17%
7,CCCOc1ccc(C2c3c(oc4cc(C)c(C)cc4c3=O)C(=O)N2CCCN2CCOCC2)cc1 (centres undefined),11.6%
8,CCN(CC(=O)Nc1cccc(S(=O)(=O)N2CCCCC2)c1)Cc1ccccc1,1.24%
9,Cc1cc(S(=O)(=O)c2cc3ccc(O)c(C)c3oc2=O)ccc1F,40.6% (active)
10,O=c1c2cc(-c3ccccc3)sc2nc2n1N=C(c1cccs1)CS2,7.98%
11,O=C(NCc1ccccn1)c1ccc2nc(-c3ccco3)c(-c3ccco3)nc2c1,61.7% (active)
12,c1ccc(CSc2nnc(-c3ccco3)c(-c3ccco3)n2)cc1,33.4% (active)
13,CCOCCCNc1nc(-c2ccccc2)nc2ccccc12,1.72%
14,CCCc1nc2scc(-c3ccc(C)cc3)c2c(=O)n1N,1.66%
15,Fc1c(F)c(C(F)(F)F)c(F)c(F)c1N1CCN(c2ccc3nnc(C(F)(F)F)n3n2)CC1,3.95%
16,COc1ccc(C(=O)N2CCCC(C(=O)c3ccccc3OC)C2)cc1OC (centres undefined),2.42%
17,CNC(=O)c1cccc2nc3ccccc3nc12,8.33%
18,CCc1ccccc1NC(=O)NCCN1CCCCC1,5.44%
19,COc1ccc(N2CC(C(=O)NCCN3C(=O)S/C(=C\c4cccnc4)C3=O)CC2=O)c(OC)c1 (centres undefined),149% (active)
20,CN(c1ccc(OCC(=O)O)cc1)S(=O)(=O)c1ccc2ccccc2c1,4.89%

row,Structure (SMILES),inhibition
1,Cc1ccc(NC(=O)C2CC2c2ccccc2)cc1 (centres undefined),2.22%
2,COc1ccc(-c2onc3ccc(C(C)=O)cc23)cc1,178% (active)
3,COCCCNC(=S)N(Cc1ccccc1)Cc1ccc(F)cc1,3.88%
4,COc1ccccc1C(=O)N/C(=C/c1ccc2c(c1)OCO2)C(=O)Nc1cccc(C(=O)O)c1,8.09%
5,CN(CCOc1ccccc1)C(=O)c1cc(-c2ccco2)nc2ccccc12,30.5% (active)
6,Cc1ccc(OCCCC(=O)Nc2ccc3c(c2)OCCO3)cc1,-5.28%
7,COc1ccc(C(=O)N(Cc2ccccc2)c2ccc(C)cc2)cc1S(=O)(=O)N1CCOCC1,5.85%
8,O=C(NC1CCCCC1)N1CCc2[nH]c3ccccc3c2C1,16.5%
9,CC(=O)N1c2ccc(S(=O)(=O)N3CCC(C(=O)NC4CCCC(C)C4C)CC3)cc2CC1C (centres undefined),0.13%
10,CC1CCN(C(=O)COC(=O)c2cc(S(=O)(=O)N3CCOCC3)ccc2Cl)CC1,-2.49%
11,COc1ccc(NC(=O)c2sccc2SCC#N)cc1,8.42%
12,COc1ccc(NC(=S)N2N=CCC2c2ccccc2)cc1 (centres undefined),1.8%
13,N#C/C(=C(/O)COC(=O)COc1ccc(Cl)cc1)c1nc2ccccc2[nH]1,-9.4%
14,O=C(Cn1nc([N+](=O)[O-])nc1Br)NC1CCCCC1,0.58%
15,COc1cc(OC)cc(-c2c(-c3cccs3)c3cc(-c4ccc(OC)cc4F)ccc3n2C)c1,-0.84%
16,C[n+]1ccccc1C1CCCC/C1=N\Nc1ccc([N+](=O)[O-])cc1[N+](=O)[O-] (centres undefined),-14.1%
17,C=CCc1ccccc1OCC(=O)N/N=C/c1ccccc1OCC,0.68%
18,Cn1cnnc1SCc1nnc(-c2ccccc2Br)o1,2.35%
19,CC(=O)N1CCc2c(sc(NC(=O)CCS(=O)(=O)c3ccc(C)cc3)c2C(N)=O)C1,6.13%
20,Cc1c(NC(=S)NC(=O)CCc2ccccc2)c(=O)n(-c2ccccc2)n1C,1.79%

row,Structure (SMILES),inhibition
1,COc1ccc(CN2CCn3ncc(C(=O)Nc4ccc(Cl)cc4Cl)c3C2=O)cc1,2.02%
2,C=CCN1C=C2C(=O)C(C)(OC(=O)CCc3ccccc3)C(=O)C=C2C=C1c1ccc(C#N)cc1 (centres undefined),26.4%
3,Cc1ccc(SCC(=O)NNC(=O)c2ccc(S(C)(=O)=O)cc2)cc1,1.39%
4,C=C1c2c(Cl)ccc(O)c2C(O)=C2C(=O)[C@]3(O)C(O)=C(C(N)=O)C(=O)[C@@H](N(C)C)[C@@H]3[C@@H](O)C12 (some centres undefined),31.6% (active)
5,CCN(CC)CCNC(=O)c1ccc(NC(=O)c2c(F)cccc2Cl)cc1,-0.4%
6,CCCOCC(O)CC(CC)C(=O)NNC(=S)Nc1ccccc1 (centres undefined),2.96%
7,Cc1cccc[n+]1CC(=O)c1ccccc1,2.8%
8,O=S(=O)([N-]c1nc2ccccc2nc1-[n+]1ccc(Cc2ccccc2)cc1)c1ccc(Br)s1,82.6% (active)
9,CCc1cccc(C)c1N1C(=O)CN(Cc2ccccc2)C1=S,-7.16%
10,O=C(O)c1cc(Cl)c(Cl)cc1C(=O)Nc1cccc2ncccc12,5.65%
11,COc1ccccc1-n1cnc2cc(NS(=O)(=O)c3ccccc3)ccc21,2.73%
12,Cc1c(C)c(C)c2[nH]c(=S)[nH]c2c1C,-44%
13,Cc1cccc(C(=O)OCC(=O)NCC(C)C)c1O,2.99%
14,O=c1[nH]c(=O)c2nc3ccccc3nc2[nH]1,33.4% (active)
15,CC(C)(C)n1ncc2c(=O)n(Cc3ccc(Cl)cc3)cnc21,4.43%
16,CC1CCCCC1NC(=O)/C(C#N)=C/C=C/c1ccccc1[N+](=O)[O-] (centres undefined),7.36%
17,C=CCOc1cccc(C2C(C(=O)c3ccc(C)o3)=C(O)C(=O)N2CCCn2ccnc2)c1 (centres undefined),0.01%
18,Cc1cccn2c(=O)c3cc(C#N)c(=O)n(CCCN4CCOCC4)c3nc12,28.5%
19,Cc1nn(Cc2ccccc2)c(C)c1CNC(=O)c1ccc(F)c(S(=O)(=O)N2CCOCC2)c1,114% (active)
